# PubChem BioAssay (Tox21)
# Several values for one entry are separate records, joined by “and”; a condition that tells them apart may be missing. Identical values can stand only once. Records with an inconclusive call do not appear. A number with no mark means an inactive call. Activity calls are given as the source filed them. Calls come from the whole dose curve.
# Test: qHTS assay for small molecule agonists of the p53 signaling pathway (AID 651631); note: nearly all actives have a fitted effect of over 15% in size
# Settings: HCT-116 p53RE-bla reporter, beta-lactamase FRET ratio, 16 h; series mostly up to 73.3 µM; activation: at the top concentration
# From the text: U.S. Tox21 Program National Center for Advancing Translational Sciences [NCATS] NIH Chemical Genomics Center [NCGC] U.S. Environmental Protection Agency [EPA] National Institutes of Environmental Health Sciences [NIEHS] National Toxicology Program [NTP] U.S. Food and Drug Administration [FDA] Tox21 Assay Overview: p53, a tumor suppressor protein, is activated following cellular insult, including DNA damage and other cellular stresses. The activation of p53 regulates cell fate by inducing DNA repair, cell cycle arrest, apoptosis, or cellular senescence. The activation of p53, therefore, is a good indicator of DNA damage and other cellular stresses. The CellSensor p53RE-bla HCT-116 cell line (Invitrogen) contains a stably integrated beta-lactamase reporter gene under control of the p53 response elements. The activation of the reporter gene under culture conditions can be detected by fluorescence intensity. This cell line was used to screen the Tox21 compound library in a 1536-well plate format and to identify agonists that activate the p53 signaling pathway.
# Tox21 Assay Protocol Summary: The p53RE-bla cells were dispensed at 4,000 cells/5 ul/well in 1536-well black wall/clear bottom plates using a Multidrop dispenser. After the assay plates were incubated at a 37 C/5% CO2 incubator for 5 hours, 23 nL of compounds dissolved in DMSO, positive controls or DMSO only was transferred to the assay plate by a pin tool. The plates were incubated at 37 C for 16 hours. After 1 uL of LiveBLAzerTM B/G FRET substrate was added using a Flying Reagent Dispenser, the plates were incubated at room temperature for 2 hours, and fluorescence intensity was measured by an Envision plate reader.
# % is set by controls: 0 for no effect and ±100 for the full control effect; potency is the fitted concentration of half-maximal effect.
Compound,activation,Potency
CC1(C)O[C@@H]2C[C@H]3[C@@H]4CCC5=CC(=O)C=C[C@]5(C)[C@H]4[C@@H](O)C[C@]3(C)[C@]2(C(=O)CO)O1,-3.35%,
CC#N,-2.14% [at 95.1 µM],
CCOC(=N)CC(=O)OCC,-1.65%,
C=CC(C)(O)CCCC(C)CCCC(C)CCCC(C)C (stereo not given),0.661%,
CCCCCCCCSCCO,-1.37%,
CC(=O)Nc1ccc(N)cc1,-2.53% [at 95.1 µM],
O=C(O)c1cccnc1C(=O)O,-0.607%,
C[C@@H]1C[C@H]2[C@@H]3CCC4=CC(=O)C=C[C@]4(C)[C@@]3(F)[C@@H](O)C[C@]2(C)[C@H]1C(=O)CO,-6.02%,
CCC(C)(O)CCC=C(C)C (stereo not given),3.76%,
O=C(C(=O)c1ccccc1)c1ccccc1,1.02%,
C[C@]12CCC(=O)C=C1C=C[C@@H]1[C@@H]2CC[C@@]2(C)[C@H]1CC[C@@]21CCC(=O)O1,-1.7%,
COCC(O)CO (stereo not given),-4.75% [at 95.1 µM],
CCCCC(=O)O[C@]1(C(=O)CO)CC[C@H]2[C@@H]3CCC4=CC(=O)CC[C@]4(C)[C@H]3[C@@H](O)C[C@@]21C,-2.75%,
O=C1OCCN1/N=C/c1ccc([N+](=O)[O-])o1,-3.39%,
CCCOC(=O)c1ccc(N)cc1,-4.15%,
C=C(C)C(=O)OCCOC(=O)CC(C)=O,3.7%,
CC(CCO)CCc1ccccc1 (stereo not given),7.47%,
CN(C(=O)C(Cl)Cl)c1ccc(OC(=O)c2ccco2)cc1,-2.73%,
COc1cc2[nH]c(=O)[nH]c(=O)c2cc1OC,-2.74% [at 34.7 µM],
CC1=CC(=O)CC(C)(C)C1(O)/C=C/C(C)=C\C(=O)O (stereo not given),-1.85%,

Compound,activation,Potency
CCCCC(=O)O[C@]1(C(=O)CO)[C@@H](C)C[C@H]2[C@@H]3CCC4=CC(=O)C=C[C@]4(C)[C@@]3(F)[C@@H](O)C[C@@]21C,-4.98%,
O=C(CCCN1CCC(O)(c2ccc(Br)cc2)CC1)c1ccc(F)cc1,-3.96% [at 34.7 µM],
CCOc1cc(N)c(Cl)cc1C(=O)NCC1CN(Cc2ccc(F)cc2)CCO1 (stereo not given),-3.06%,
O=C(O)Cc1ccc(-c2ccccc2)cc1,-5.13% [at 34.7 µM],
O=C(NCCCN1CCOCC1)c1ccc(Cl)cc1,-1.62%,
O=C(O)c1snc(Cl)c1Cl,6.49%,
O=C(CCCCCCC(=O)Nc1ccccc1)NO,,750 nM (active) and 668 nM (active)
CCCCC(CC)COC(=O)COc1ccc(Cl)cc1C (stereo not given),-1.2%,
Nc1nc(Cl)nc2c1ncn2[C@@H]1O[C@H](CO)[C@@H](O)[C@@H]1F,,84.1 nM (active)
CCOC(=O)CC(=O)C(=O)OCC,2%,
Nc1nccs1,3.64%,
Cc1cc(O)c2c(O)c3c(O)cccc3cc2c1,-5.24%,
Nc1ccc(S(=O)(=O)O)c(N)c1,3.3%,
CC1(C)C2=CCCC(C)(C)[C@]23CC[C@H]1C3,6.96%,
C(=C\c1ccccc1)/CN1CCN(C(c2ccccc2)c2ccccc2)CC1,-2.31% [at 34.7 µM],
Fc1ccccc1[C@@H](F)COC1CCC(Nc2ncnc3[nH]ncc23)CC1 (stereo not given in full),-2.95%,
c1ccc(COCc2ccccc2)cc1,0.878% [at 95.1 µM],
C[Si]1(C)O[Si](C)(C)O[Si](C)(C)O1,-2.91%,
CC1(C)C(=O)N(Br)C(=O)N1Cl,1.74%,
N#C[C@@H]1C[C@@H]2C[C@@H]2N1C(=O)[C@@H](N)C12CC3CC(CC(O)(C3)C1)C2,-0.575%,
